Source: PubChem BioAssay
Compounds with a hit are over-represented: about 3.7% of the library has one in this group of screens.
PTHR1 ag: PTHR1 (human) receptor agonism | Q03431 | HEK293 GP2 PTHR1 cells, GloSensor cAMP luminescence, 1 h | Potency, µM (highest dose often 115 µM), inactives show at the highest dose activation, hits mostly activators | 410,000 compounds, 0.075% hits; also: potency is read from the fitted curve at half-maximal effect; nearly all actives have a fitted effect of over 55% in size
Target sequence (Q03431 whole entry, looked up): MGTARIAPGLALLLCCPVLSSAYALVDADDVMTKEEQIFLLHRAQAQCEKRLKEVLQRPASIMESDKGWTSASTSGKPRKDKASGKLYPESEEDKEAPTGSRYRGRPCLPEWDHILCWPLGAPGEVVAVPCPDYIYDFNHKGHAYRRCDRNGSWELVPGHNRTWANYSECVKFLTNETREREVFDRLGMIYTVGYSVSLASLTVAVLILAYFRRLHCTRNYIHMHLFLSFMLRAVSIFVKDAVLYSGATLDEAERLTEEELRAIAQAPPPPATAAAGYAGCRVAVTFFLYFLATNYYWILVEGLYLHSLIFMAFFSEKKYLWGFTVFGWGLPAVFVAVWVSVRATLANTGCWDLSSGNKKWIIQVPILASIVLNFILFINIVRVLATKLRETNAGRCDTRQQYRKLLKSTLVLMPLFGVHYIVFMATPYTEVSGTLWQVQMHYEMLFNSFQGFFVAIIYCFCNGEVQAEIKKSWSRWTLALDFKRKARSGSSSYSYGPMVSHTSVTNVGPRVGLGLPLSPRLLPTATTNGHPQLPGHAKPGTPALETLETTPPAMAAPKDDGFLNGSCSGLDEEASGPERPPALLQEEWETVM
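HEK-293-derived GP2 cells expressing PTHR1 and a GloSensor cAMP reporter, 3,000/well, plated overnight, given luciferin plus IBMX (each 0.5 mM as added) for 1 h at 37 °C, then compound for 1 h at 37 °C. Luminescence was read after 15 min at room temperature.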
B2AR arrestin: beta2AR (human) beta-arrestin recruitment activity; P07550; beta-arrestin recruitment to beta2AR, cell-based reporter; Potency, µM (doses to about 46.1 µM), for inactives: top-dose activation, most hits filed as activators; 330,000 compounds, 0.02% hits; AID 492947;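 also: potency is read from the fitted curve at half-maximal effect; 0% = DMSO controls and full agonism = EC100 isoproterenol or metaproterenol; nearly all actives have a fitted effect of over 65% in size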
BRCA1 expr up: BRCA1 expression activation; MCF7-BRCA1-FFLuc reporter, luminescence, 48 h; response scale: scaled: vehicle 0%, 10 µM genistein 100%; Potency, µM (highest dose often 46.1 µM), for inactives: at the top dose activation, hits mostly activators; 380,000 compounds, 1.1% hits; also: potency is read from the fitted curve at half-maximal effect; nearly all actives have a fitted effect of over 80% in size
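MCF7 cells carrying a BRCA1-firefly luciferase reporter (2000 cells/well, phenol-red free MEM) were attached for 2 h at 37 °C, then given compounds for 48 h. Luminescence was read 15 min after luciferase reagent; activity normalized to genistein (10 microM) and DMSO.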
RGS4 inh: human RGS4 inhibition. Potency, µM (titrated, usually from 114 µM), for inactives: top-dose activity change, negative = inhibition, most hits filed as inhibitors. 390,000 compounds, 0.039% hits. Transcreener GDP fluorescence polarization, RGS4-accelerated GTP hydrolysis. P49798; also: potency is read from the fitted curve at half-maximal effect; % is scaled to controls: 0 for no effect and ±100 for the full control effect; nearly all actives have a fitted effect of over 75% in size
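MLSMR compounds (23 nl, pin-transferred) preincubated 10 min at room temperature with a 500nM (2x) first reagent, then RGS4 at 900nM (2x) plus Transcreener GDP mix added; fluorescence polarization (620/688 nm) read before and after 90 min at 30 °C.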
D3 ag: agonists of human D3 dopamine receptor; P35462; D3R DiscoveRx beta-arrestin cells, luminescence, 90 min; max activation, %; 410,000 compounds, 0.58% hits; AID 652048; in the data active = max activation above about 30%; also: 0% is about no effect
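Agonist mode: compounds and dopamine controls were applied to plated cells for 90 min at 37 degrees C after an overnight attachment at 1500 cells/well. Luminescent read-out followed 30 - 60 minutes at room temperature with DiscoveRx detection reagent.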
D3 antag: blocks the human D3 dopamine receptor. P35462. D3R cells, DiscoveRx beta-arrestin luminescence, antagonist mode; stronger effect = lower value. max response, negative = inhibition, %. 360,000 compounds, 2.5% hits; in the data active = max response below about -50%; inconclusive = no clear call, values can overlap the other calls; also: % is scaled to controls: 0 for no effect and ±100 for the full control effect
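Cells plated overnight at 1500 cells/well, then exposed to library compounds with dopamine controls for 90 minutes at 37 degrees C. DiscoveRx reagent added for 30–60 minutes at room temperature; luminescence read, quantitative HTS format.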
* hit, by the source's call; i = inactive; ? = inconclusive; / = no result shown; [ ] = another dose, or the depositor's remark. Unless noted, calls follow the shape of the dose curve; as a rule, active = well fitted curve in the direction sought with a large enough effect; inconclusive = small, poorly fitted or top-dose-only effect, or another doubt; inactive = no such curve, though single readings can be large; an effect the other way counts as inactive or inconclusive.

SMILES | PTHR1 ag | B2AR arrestin | BRCA1 expr up | RGS4 inh | D3 ag | D3 antag
NC(=NCCc1ccc(I)cc1)SCCCc1cnc[nH]1 | / | / | / | i | / | /
O=C(c1ccc2c3c(cccc13)CC2)C1CCCN(CC2CC2)C1 (configuration not stated) | i | -1% | -29% | -3% | -27 | -81*
Clc1cccc(N2CCNCC2)c1Cl | i | 0% | 1% | -22% | 7 | -56*
CCN(CC)CCNCC(=O)Nc1ccc(Cl)cc1C(=O)c1ccccc1 | i | 0% | -11% | -7% | 1 | -56*
Cc1c(CCNS(=O)(=O)c2ccccc2)sc2nc(-c3ccc(Cl)cc3)nn12 | -91% | / | / | 10% | 5 | /
CCc1ccc(NC(=O)CN2C(=O)C3(SCC(=O)N3c3ccc(F)c(F)c3)c3ccccc32)cc1 (configuration not stated) | i | / | -58% | ? | -3 | /
CCN1CCN(c2cc(N3CCCC3)c(F)cc2[N+](=O)[O-])CC1 | -24% | -1% | -36% | -25% | -38 | -69*
CC(C)N1CCN(Cc2ccccc2C(F)(F)F)CC1CCO (configuration not stated) | 6% | 0% | -17% | 5% | -11 | -53*
COc1ccccc1N1CCN(Cc2ccc(F)cc2)CC1 | i | 0% | 3% | -13% | -4 | -82*
COc1ccc(CN2CCN(c3ccccc3F)CC2)cc1O | i | 0% | 8% | 2% | 9 | -70*
CC(=O)OC1N=C(c2ccccc2)c2cc(C)ccc2NC1=O (configuration not stated) | i | 0% | -30% | -23% | -10 | -22
CCCCn1c(O)c(C(CC)=NCCCN(C)C)c(=O)[nH]c1=O | -15% | 0% | 16% | -7% | -5 | -64*
O=C(CCl)c1ccc(O)c(O)c1 | / | / | 73% | / | / | /
COc1ccc(NC(=O)N2CCC3(CC2)OCCO3)cc1OC | i | 0% | 9% | 13% | 1 | 0
CC[C@H]1C2C[C@H]3[C@@H]4N(C)c5ccccc5C45C[C@H](C2[C@H]5O)N3[C@@H]1O (some centres not stated) | -16% | 0% | -1% | -7% | -9 | -55*
O=C(CCl)c1ccc(Cl)cc1Cl | / | / | / | / | -11 | /
O=c1[nH]c2ccccc2n1C1CCN(Cc2ccc(-c3[nH]c4cc5ncnc5cc4nc3-c3ccccc3)cc2)CC1 | i | / | -65% | / | -16 | -96*
COC(=O)C1=C(c2ccc(OCc3ccccc3)cc2)C[C@@H]2CC[C@H]1N2C(=O)NCc1ccc(OC)c(OC)c1 | -57% | 18µM* | -58% | 22% | -3 | -13
O=C(O)c1c(C(=O)O)c(-c2ccc(Br)cc2)n2c1CSC2 | -32% | 0% | -6% | 15% | -1 | -9
COc1ccc(CNC(=O)CSCc2cnn(-c3ccccc3)c2-n2cccc2)cc1OC | -47% | / | / | 13% | 10 | /
CC(n1cc(C[C@H](N)C(=O)O)c2ccccc21)n1cc(C[C@H](N)C(=O)O)c2ccccc21 | / | / | / | i | / | /
CC(C(=O)c1cn(C)c2ccccc12)c1ccccc1 (configuration not stated) | -12%[57.5 µM] | -1% | 2% | -6% | 20 | -70*
c1ccc(CCCN2CCN(CCOC(c3ccccc3)c3ccccc3)CC2)cc1 | -68% | / | -10% | 1%[56.9 µM] | -7 | -76*
O=S1(=O)N(CCN2CC=C(c3c[nH]c4cc(F)ccc34)CC2)c2cccc3c2N1CCC3 | i | 0% | -54% | ? | -92 | -101*
CC(=O)OC1(c2ccccc2)CCN(CCc2ccccc2)CC1 | / | / | / | / | -11 | /
CCCN(CCC)c1c([N+](=O)[O-])cc(S(N)(=O)=O)cc1[N+](=O)[O-] | / | / | / | / | -3 | /
CCOC(=O)[C@]12Cc3c(cc(OC)c(OC)c3OC)[C@H]1N(C)C(=O)c1ccccc12 | -15% | / | 0% | / | -4 | -63*
Clc1ccc2c(c1)C(c1ccccc1Cl)=NCc1nnc(N3CCN(CCOc4ccccc4)CC3)n1-2 | i | ? | -45% | -14% | 54* | -11
